HCMV inh – human cytomegalovirus inhibition | HFF cells, HCMV-luciferase reporter, 72 h; active compounds read low | activity change, negative = inhibition, % at 57.5 µM | actives 4.5% (n = 410,000) | AID 1259415; in the data active = activity change below about -60%; inconclusive = no clear call, values can overlap the other calls; inactive = above about -39%
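Screen run at 2 compound doses on HFFs infected with reporter HCMV, MOI 1 PFU/cell. Luciferase activity from cell lysates at 72 h post infection gave inhibition relative to buffer-only and Salinomycin wells.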
SARS PLpro yeast – SARS-CoV PLP inhibition in yeast; S. cerevisiae expressing SARS-CoV PLpro, growth rescue; Potency, µM (top dose mostly 32.9 µM), actives largely listed as activators; actives 0.19% (n = 330,000); AID 485353; calls by dose curve; also: nearly all actives have a fitted effect of over 55% in size
MARV entry inh – inhibitors of Marburg virus binding or cell entry | actives 1.8% (n = 300,000) | Marburg virus pseudotyped entry inhibition, cell reporter | Potency, µM (series often up to 37.8 µM), most hits filed as inhibitors; calls by dose curve; tested in HEK293 cells
HCV inh – inhibitors of hepatitis C virus infection; Huh7.5.1 HCVcc-Cre infection, luciferase reporter, 44 h; Potency, µM (doses to about 41.8 µM), usual class: inhibitors; actives 3.4% (n = 340,000); AID 651820; active = well fitted inhibition curve with a large enough effect; inconclusive = small, poorly fitted or top-dose-only effect, or another doubt; inactive = no such curve, though single readings can be large or run the other way
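HCVcc-Cre virus at an moi near 0.5 was added right after compound to cells cultured 4 h from seeding (1,000 cells/well). Luciferase activity was determined 44 h later, 15 min after substrate addition at RT.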
FMDV antiviral – blocks foot and mouth disease virus | actives 1.2% (n = 410,000) | AID 1159524 | FMDV antiviral cell-based qHTS | Potency, µM (doses to about 57.9 µM), hits mostly inhibitors; calls by dose curve; tested in HEK293T cells; also: read-out not given here; nearly all actives have a fitted effect of over 45% in size
Lassa entry inh – Lassa virus entry inhibition. Lassa virus pseudotype entry inhibition, cell reporter. Potency, µM (series often up to 37.9 µM), most hits filed as inhibitors. actives 1.2% (n = 300,000). AID 540256; calls by dose curve; tested in HEK293 cells; also: nearly all actives have a fitted effect of over 50% in size
A number is an active result; - = inactive; ? = inconclusive; . = not tested or not shown; ! = repeats disagree; [ ] = another dose, or the depositor's remark. Hits are enriched below; roughly 8% of the tested compounds scored in any of these assays.

SMILES	HCMV inh	SARS PLpro yeast	MARV entry inh	HCV inh	FMDV antiviral	Lassa entry inh
COc1ccc(Cl)cc1NC(=O)c1ccco1	-	-	-	11µM	-	-
CCN(CC)CCNC(=O)c1cc2c(=O)n(C)c3cc(Cl)ccc3c2s1	-	.	-	.	-	-
Cc1ccc(C(=O)NCc2cccc(C(F)(F)F)c2)cc1S(=O)(=O)N1CCCCC1	-66	-	-	?	?	-
Cc1cnc(C(=O)Nc2ccc(OC(F)(F)F)cc2)cn1	-	-	.	-	-	.
COc1ccc(C2SCC(=O)N2CCc2ccc(OC)c(OC)c2)cc1 (stereo not given)	-70.7	-	.	11.2µM	?	.
COC(=O)Nc1ccc(S(=O)(=O)N2CCC(Cc3ccccc3)CC2)cc1	-	-	?	-	-	21µM
COc1ccc(/C=N/n2c(SC)nnc(C(C)(C)C)c2=O)cc1OC	-	-	-	-	?	-
CCOC(=O)c1cnc2ccc(OCC)cc2c1NCc1cccnc1	?	-	?	?	-	-
C=CCn1c(C)cc(C(=O)COC(=O)/C=C/c2ccc(OC)cc2)c1C	-	-	-	?	-	-
CCOC(=O)C1CCCN(C(c2ccccn2)c2c(C)[nH]c3ccccc23)C1 (stereo not given)	-87	-	-	-	-	-
O=C(CN1CCN(Cc2ccc(F)cc2Cl)C1=O)NCCCN1CCOCC1	-	?	.	-	-	.
CSc1ccc(/C=N/NC(=O)c2ccccc2Cl)cc1	-	-	?	?	-	8.91µM
O=C(NC1CC1)c1ccc(-c2nc3ccccc3s2)s1	-	-	1.41µM	?	?	1.26µM
CCc1nn(C(C)C(=O)NCCN2CCCCCC2)c(=O)c2cc3occc3n12 (stereo not given)	-	-	?	?	-	-
COCC(=O)Nc1cc(C(=O)N2CC3(C)CC2CC(C)(C)C3)c2c(c1)nc(-c1ccncc1)n2C (stereo not given)	.	.	.	.	-	.
COc1cccc(CN2CCC2(C)C(=O)Nc2cccc(Oc3ccccc3)c2)c1OC (stereo not given)	-61	.	.	.	-	.
CCCn1c(N)c(C(=O)CSc2nnc(N)s2)c(=O)[nH]c1=O	-	-	.	-	-	.
O=C(Cn1c(=O)c2sccc2n(Cc2ccc([N+](=O)[O-])cc2)c1=O)NCCc1ccccc1	-72.8	-	?	?	?	?
COc1cc(NC(=O)[C@@H](NC(=O)c2ccco2)C(C)C)c(OC)cc1NC(=O)c1ccccc1	-	-	?	7.9µM	-	-
COc1ccc(CN2CCN(S(=O)(=O)c3ccc(NC(C)=O)cc3)CC2)c(OC)c1OC	-98!	-	.	-	-	-
COc1ccc(C2=NOC(C(=O)NCc3ccc(F)cc3)C2)cc1OC (stereo not given)	?	-	?	?	-	0.82µM
CCOC(=O)c1c(C)n2c3c(cc(C)cc13)CCC2	?	-	?	10µM	-	-
CCN(CC)S(=O)(=O)c1cccc(NC(=O)/C=C/c2ccc([N+](=O)[O-])cc2)c1	-	-	-	?	-	-
COCCCNc1nc2nonc2nc1N1CCC(C(C)N2CCOCC2)CC1 (stereo not given)	-	-	?	-	-	-
Cc1ccc(-c2nnc(Nc3cccc(O)c3)c3ccccc23)cc1S(=O)(=O)N1CCCCC1	-74	.	.	.	-	?
SMILES	HCMV inh	SARS PLpro yeast	MARV entry inh	HCV inh	FMDV antiviral	Lassa entry inh
Cc1ccc(C(=O)NCCC2=CCCCC2)cc1S(=O)(=O)N1CCCCC1	-	-	?	?	-	7.9µM
Cc1ccc(C)c(N2CCN(CCCNC(=O)C3COc4ccccc4C3)CC2)c1 (stereo not given)	-	.	.	.	-	-
CC(C)(C)OC(=O)NCCCCCNC(=O)c1nc[nH]c1C(=O)NCCCCCNC(=O)OC(C)(C)C	-75	-	.	10µM	13µM	.
COc1ccc(CCN(C)Cc2cc(-c3cncnc3)ccc2O)cc1OC	.	.	.	.	-	.
Cc1cccc(CCNC(=O)c2cc3ccccn3n2)c1	-	.	.	.	-	-
COc1ccc(NC(=O)CN(C)S(=O)(=O)c2ccc(C)cc2)c([N+](=O)[O-])c1	-	-	-	-	-	-

From PubChem BioAssay
